This passage reports growth results from PubChem BioAssay (NCI).

About 83,000 compounds went through this panel and 20% of them were active in at least one assay; those are over-represented in the sample as a whole.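 Compound tested at a single concentration for 48 hours in 96-well plates; a percent growth value below 10 was scored as active.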 Unmarked numbers belong to inactive results. The source made the active and inactive calls.

This test has as its system IGROV1 ovarian. Description: NCI-60 one-dose screen, 48 h (100 = growth as untreated, 0 = no growth, -100 = all killed). The following applies: 10 µM unless noted. The method, then:
Growth inhibition of the IGROV1 human tumor cell line is measured as a screen for anti-cancer activity. Cells are grown in 96 well plates and exposed to the test compound for 48 hours. Compounds are tested at a single concentration, which is 10^-5 M for most compounds. The reported endpoint is percent growth (GI% or GIPRCNT), where numbers from 0 - 100% represent growth inhibition, and numbers from -100% - 0 represent cell death. For example, a value of 40 represents 60% growth inhibition. A value of 0 means no net growth occurred over the course of the experiment. A value of -40 indicates 40% of cells at the beginning of the experiment died by the end of the experiment. A value of -100 means all cells are dead at the end of the experiment.
NCI-60 Human Tumor Cell Lines Screen was performed using the standard one-dose NCI protocol, which is described in more detail at https://dtp.cancer.gov/discovery_development/nci-60/default.htm.
Compounds with GIPRCNT values below 10 were considered active. Activity score was based on GIPRCNT using the following formula: […]
Score is 0 for GIPRCNT values of 100 or above, 50 for GIPRCNT values of 0, and 100 for GIPRCNT values of -100.
Turning to `Clc1ccc(N/N=C/c2ccccn2)nc1`, the growth is 11.2%.

For `O=C(Nc1cccc(Cn2c(=O)[nH]c3ccc(Oc4ncccn4)cc3c2=O)c1)c1cccc(F)c1`, the growth was 78.2%.

For `Cc1c(C(N)=O)sc2c1c(=O)n(Cc1ccccc1)c1nnc(S(C)(=O)=O)n21`, the growth is 106%.

As to `COCC(=O)NNc1[nH]c(-c2ccc(OC)cc2)cc1C#N`, the growth was 22.4%.

Take `CC1=C(C)C[C@]2(C(=O)O[C@H]3CCCC[C@@H]32)[S@](=O)C1`: the growth is 113%.

For `CC(=O)N(N=O)c1ccc([N+](=O)[O-])cc1Cl`, the growth was 67.7%.

Turning to `Cc1ccc(CC(=O)O)c(C)c1`, the growth is 112%.

On to `CC(=O)Oc1cc2ccccc2cc1C(C)C`, for which the growth was 123%.

In the case of `Cc1c(Cc2ccccc2)c(=O)oc2c(C)c(OCC(=O)n3nc(C#N)cc3N)ccc12`, the growth was 103%.

As to `N#CCCCCCCCCCCC#N`, the growth is 124%.

On to `O=C(/C=C1\C(=O)N(Cc2ccc([N+](=O)[O-])cc2)c2ccccc21)c1ccc(OCCN2CCCCC2)cc1`, for which the growth was -49.3% (active).

On to `Cn1c2c(cc(S(=O)(=O)c3ccccc3)c1=O)CCc1c-2cnn1-c1ccc(Cl)cc1`, for which the growth is 50.6%.

Turning to `S=C(N/N=C/c1cc(Cl)cc(Cl)c1)NC12CC3CC(CC(C3)C1)C2`, the growth was 78.1%.

In the case of `BrCCCOc1ccc(Oc2ccc(OCCCBr)cc2)cc1`, the growth was 97.7%.

Take `N#Cc1c2cccnc2c2nnc3cc(Cl)c(Cl)cc3n12`: the growth was 10.6%.

Regarding `Oc1ccccc1/C=N/N=C\c1ccccc1Cl`, the growth is 70.3%.

For the molecule `C=C(NC(=O)[C@H](C(C)C)N(C)c1cccc2[nH]ccc12)C(=O)OC`, the growth is 111%.

As to `O=C1C(Cl)=C(SC2=NCCN2)C(=O)c2ccccc21`, the growth was 49.9%.

For `C=CCN(C)C`, the growth was 104%.

In the case of `O=C1OC(c2ccc(-c3ccccc3)cc2)=C/C1=C/c1c2ccccc2cc2ccccc12`, the growth was 101%.

Turning to `CC(O)CN(CC(C)O)N(CC(C)O)CC(C)O` (stereo not given), the growth was 113%.

Regarding `CC(=O)NNC(=O)c1sc(NC(C)=O)nc1C`, the growth was 23.4%.

`Nc1nc2c(c3cnccc13)C(c1cccc(Br)c1)Cc1cnccc1-2` (stereo not given): the growth is 27.9%.

For the molecule `CCCCCSc1ccc2nc(NC(=O)OCC)sc2c1`, the growth is 46.2%.

Turning to `CC[N+](C)(C)N`, the growth is 111%.

Consider `Cc1nc(N)sc1C(=O)NCCO`, for which the growth was 118%.

In the case of `CCOC(=O)c1sc(NS(=O)(=O)c2ccccc2)nc1C`, the growth is 6.87% (active).

For `OC(c1ccccc1)(c1ccccc1)C(F)(F)F`, the growth was 115%.

For `COc1cccc(CNC(=O)c2cccc(C3CC(=O)c4c(cc(OC)c(OC)c4OC)O3)c2)c1` (stereo not given), the growth is 46.5%.

On to `CCOC(=O)c1c2c(cn1Cc1ccccc1)-c1oncc1CC2`, for which the growth was 101%.

With `COC(=O)C(N)CC(C)C` (stereo not given), the growth was 115%.

On to `COc1cc(Cn2ccc3c2-c2oncc2CC3)cc(OC)c1`, for which the growth was 26.2%.

Turning to `O=C(O)CS(=O)c1ccc(Cl)cc1` (stereo not given), the growth was 115%.

Consider `CC(=O)c1nn(-c2ccc(C)cc2)cc1C(=O)c1cc2c(ccc3ccccc32)oc1=O`, for which the growth is 88%.

As to `O=c1[nH]c2cc(O)ccc2n2cc3c(F)cccc3c12`, the growth is 16.9%.

For `COc1ccccc1C(=O)Nc1cccc(-c2cc(=O)c3c(OC)c(OC)c(OC)cc3o2)c1`, the growth was 42.9%.

In the case of `COc1cc(-c2nc3c(c(C)nc4c3nnn4-c3ccccc3)c(=O)o2)cc(OC)c1OC`, the growth is 112%.

Turning to `COc1cc(-c2nn(-c3ccc(NC(=O)c4ccc(Cl)c(C(F)(F)F)c4)cc3)cc2-c2ccncc2)ccc1Cl`, the growth is 46.7%.

For `O=C(CCC(=O)N(CCO)CCO)N(CCO)CCO`, the growth is 98.1%.

Consider `Nc1nc2cc(O)ccc2n2cc3c(F)cccc3c12`, for which the growth was 18.4%.
